Assay outcomes (PubChem BioAssay)
12-hLO inh: inhibitors of human 12-lipoxygenase (ALOX12); Potency, µM (top dose mostly 57.1 µM), for the others: at the highest dose activity change, negative = inhibition, actives largely listed as inhibitors; AID 1452; hit rate 0.12% among 150,000; purified 12-hLO, xylenol orange hydroperoxide absorbance; further: potency means the concentration at half of the fitted maximal effect; nearly all actives have a fitted effect of over 55% in size
Target sequence (P18054 whole entry, looked up): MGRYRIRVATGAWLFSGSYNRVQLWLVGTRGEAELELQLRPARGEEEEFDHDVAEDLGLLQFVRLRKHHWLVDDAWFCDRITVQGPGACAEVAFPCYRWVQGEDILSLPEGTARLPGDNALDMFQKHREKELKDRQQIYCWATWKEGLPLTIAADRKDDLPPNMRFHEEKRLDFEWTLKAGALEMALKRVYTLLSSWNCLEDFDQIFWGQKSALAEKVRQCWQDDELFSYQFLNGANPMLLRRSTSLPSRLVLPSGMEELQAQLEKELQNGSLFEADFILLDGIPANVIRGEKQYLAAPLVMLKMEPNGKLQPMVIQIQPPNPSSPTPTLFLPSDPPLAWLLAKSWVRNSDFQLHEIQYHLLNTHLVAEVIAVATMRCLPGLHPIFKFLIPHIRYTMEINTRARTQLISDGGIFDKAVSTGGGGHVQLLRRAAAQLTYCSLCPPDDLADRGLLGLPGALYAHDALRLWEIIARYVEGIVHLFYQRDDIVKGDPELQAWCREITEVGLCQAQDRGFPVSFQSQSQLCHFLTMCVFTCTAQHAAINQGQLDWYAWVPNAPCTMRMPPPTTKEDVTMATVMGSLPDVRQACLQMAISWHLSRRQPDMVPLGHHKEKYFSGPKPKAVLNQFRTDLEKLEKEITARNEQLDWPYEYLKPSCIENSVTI
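Purified human 12hLO (150 nM final) was preincubated with compounds for 15 min at room temperature in 25 mM Hepes pH 7.0, 0.01% Triton X-100, then reacted with 40 uM arachidonic acid for 30 min. Hydroperoxide was detected with ferrous iron/xylenol orange.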
IMPase inh: IMPase inhibition in cells | 120,000 tested, under 10 active | P97697 | CHO-M1 cells, IP1 accumulation, HTRF TR-FRET ratio | inhibition (IP1 accumulation), % at 46.1 µM | AID 901; active means well fitted curve in the direction sought with a large enough effect in the signal ratio, not every such curve was filed as active; inconclusive means small, poorly fitted or top-dose-only effect, or a change in a side signal; inactive means no such curve, though single readings can be large or run the other way; the % refers to the signal ratio;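 further: cells stimulated with carbachol in lithium chloride buffer; plate controls were DMSO basal wells for no effect and reference inhibitor wells for full effect; higher means more IMPase inhibition seen as more IP1 and lower FRET ratio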
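Seeded CHO-M1 cells were dosed with compound at up to 46 uM, stimulated with carbachol for 30 min, then lysed in IP-One detection reagents. Higher IP1 lowers the TR-FRET signal.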
PNC inhibitor: blocks assembly of the perinucleolar compartment | activity change (PNC), negative = inhibition, % at 10 µM | PC3M PTB-GFP, PNC prevalence imaging, 16 h; stronger effect = lower value | hit rate 3.1% among 140,000;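 active means readout at or below -70, meaning at least 70% loss of cells showing the perinucleolar compartment, a nuclear body marking cancer cells; inconclusive means readout between -30 and a set limit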;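 further: plate controls were DMSO wells for no effect and camptothecin positive control wells for full effect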
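Compounds are pinned in duplicate onto adhered PC3M cells stably expressing GFP-tagged PTB and incubated 16 h at 37 C. Cells are then fixed, nuclei stained with Hoechst, and PNC-positive cells counted.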
IMPase Li inh: cell-permeable IMPase inhibitors with lithium potentiation; CHO-M1 cells, IP1 TR-FRET (IP-One), carbachol + lithium; Potency, µM (titrated, usually from 59.4 µM), for inactives: at the top dose activity, negative = IMPase inhibition, usual class: inhibitors; hit rate 0.35% among 210,000;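 further: IP1 builds up when IMPase is blocked and the TR-FRET signal falls; potency means the concentration at half of the fitted maximal effect; plate controls were basal vehicle for no effect and high inhibitor control for full effect; nearly all actives have a fitted effect of over 50% in size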
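CHO cells stably expressing M1 receptor (2000/well) were cultured 16–30 h, then exposed to compounds with a small lithium addition for 30 min at 37C. IP1 was measured by TR-FRET competition; AC50 from Hill fits.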
* marks the source's active call; other numbers are inactive results; ? = inconclusive; nt = no result given; [ ] = dose if it differs, or a comment. The entries come from a sample that favours hits as a whole. Unless noted, the call rests on the fitted dose curve; in most records, active means well fitted curve in the direction sought with a large enough effect; inconclusive means small, poorly fitted or top-dose-only effect, or another doubt; inactive means no such curve, though single readings can be large; an effect the other way counts as inactive or inconclusive. Unless noted, on the % scale 0 is the no-effect control and ±100 the full control effect.

SMILES	12-hLO inh	IMPase inh	PNC inhibitor	IMPase Li inh
COC(=O)c1ccc(C2C(C(=O)c3cc4ccccc4o3)=C(O)C(=O)N2CCCN(C)C)cc1 (stereo unspecified)	7%	-28	?	?
Cc1cc(C)n(-c2ccc(F)cc2CN2CCN(Cc3ccccc3)C(CCO)C2)n1 (stereo unspecified)	nt	nt	nt	32%
CC(Sc1ccccn1)C(=O)Nc1ccc(S(N)(=O)=O)cc1 (stereo unspecified)	-6%	-6	-108*	3%[38.3 µM]
Cn1cc(/C=N/n2cnc3scc(-c4ccccc4)c3c2=O)c2ccccc21	-3%	7	-113*	7%[38.3 µM]
O=c1cc(-c2ccccc2Cl)oc2cc(O)cc(O)c12	-6%	nt	-15	1%
Cc1cc(Cl)ccc1Oc1ncnc2oc(-c3ccccc3)cc12	1%	-4	-94*	-2%[38.3 µM]
O=C(COCCOCC(=O)N(c1ccccn1)C1CCCCC1)N(c1ccccn1)C1CCCCC1	14%	-1	-100*	7%
Cc1c(N2C(=O)C(=O)/C(=C(/O)c3ccc(Br)cc3)C2c2cccnc2)c(=O)n(-c2ccccc2)n1C (stereo unspecified)	nt	nt	nt	8.9µM*
N#Cc1c(NCc2ccccc2)ccnc1NCc1cccnc1	1%	-8[1.84 µM]	-106*	44%[38.3 µM]
S=C(Nc1ccccc1Oc1ccccc1)NC1CCCC1	nt	nt	nt	16%
O=C(Cn1cnnn1)Nc1ccccc1Cc1ccccc1	-3%	1	-100*	2%[38.3 µM]
CCNC(=S)Nc1ccc(Cl)c(C(F)(F)F)c1	-5%	nt	-5	0%
CCCn1c(SCC(=O)N2c3ccc(F)cc3CCC2C)nnc1-c1ccccn1 (stereo unspecified)	-3%	-6	-119*	16%
CC1CCN(C(=O)Cn2cc(C(=O)C3CC3)c3ccccc32)CC1	2%	-3	-103*	10%
O=c1[nH]c(SCc2nc3c(cnn3-c3ccccc3)c(=O)[nH]2)nc2ccccc12	2%	2	-108*	?
COc1ccc(COc2ccsc2C(=O)Nc2ccc(Cl)cc2)cc1	0%	-8[1.84 µM]	-86*	25%[38.3 µM]
CCn1cc(Br)c(C(=O)Nc2ccc(F)c(Cl)c2)n1	-7%	14	?	-4%[38.3 µM]
COc1ccc(Oc2coc3cc(OC(=O)/C=C/c4ccccc4)ccc3c2=O)cc1	-5%	4	-81*	4%
CCOc1ccc(C2C(C(=O)c3ccco3)=C(O)C(=O)N2CCN(C)C)cc1 (stereo unspecified)	-7%	2	-29	14%[38.3 µM]
CC(=C/c1ccccc1)/C=N/Nc1nc(N2CCCCC2)nc(N2CCCCC2)n1	2%	nt	-11	1%
Cc1nc(SCC(=O)Nc2ccccc2)c2oc3ccccc3c2n1	-2%	-5	?	nt
NNC(=O)CS(=O)(=O)Nc1ncccn1	3%[11.4 µM]	nt	nt	-8%
CCOC(=O)N1CCC(N2C(=O)c3ccc(C(=O)NCc4ccc(F)cc4)cc3C2=O)CC1	-1%	-7	14	5%
CCOC(=O)c1ccc(NS(C)(=O)=O)cc1	1%	5	13	11%[38.3 µM]
Cc1cccc(C)c1N=C1SC(CC(=O)Nc2c(C)cccc2C)C(=O)N1CCc1ccccn1 (stereo unspecified)	-1%	nt	-112*	3%
SMILES	12-hLO inh	IMPase inh	PNC inhibitor	IMPase Li inh
COC(=O)c1sccc1NC(=O)C1CC=CCC1C(=O)O (stereo unspecified)	-9%	?	?	10µM*
O=C(NCc1ccc(F)cc1)c1cnn2ccccc12	-2%	6	-84*	-10%[38.3 µM]
COC(=O)c1ccc(C)c(NS(=O)(=O)c2ccc3c(c2)OCCO3)c1	-7%	-2	-112*	20%[38.3 µM]
CCOc1c2ccc(C(=O)NCc3ccc(C)cc3)cc2nn1CC	4%	8	77	-10%[38.3 µM]
Cc1[nH]c2ccccc2c1SCCNC(=O)c1ccc(Br)o1	-4%	-2	?	7%
COc1ccc(O)c(/C=N/Nc2nc3ccccc3[nH]2)c1	nt	nt	nt	8%
O=C(CSc1nc(-c2ccc(F)cc2)cs1)NCCN1C(=O)CSC1=O	nt	nt	nt	7%
Cc1ccsc1C(=O)NC(C)c1ccc2c(c1)OCO2 (stereo unspecified)	-3%	0	-119*	23%
O=C(O)c1ccc(NCc2ccncc2)cc1	2%	-2	9	13%[38.3 µM]
CC1Cc2cc(/C(O)=C3/C(=O)C(=O)N(CCCn4ccnc4)C3c3ccncc3)ccc2O1 (stereo unspecified)	-2%	-27	22	?
COc1ccc(-c2nc3c(c4c2C[C@H](c2ccccc2)OC4)CN(C(=O)Cc2cccs2)CC3)c(C)c1	-3%[11.4 µM]	nt	nt	14%
O=C(O)C1CC(O)CN1c1nc(Cl)ccc1[N+](=O)[O-] (stereo unspecified)	nt	nt	nt	4%
